Inconclusive results are not listed. A call without a number means that no potency is given here. Active and inactive are the calls of the source. Unless noted, calls come from the whole dose curve; as a rule, active = well fitted curve in the direction sought with a large enough effect in the repeat runs; inconclusive = weak or mixed curves; inactive = no such curve, though single readings can be large; an effect the other way counts as inactive or inconclusive.
Assays:
[1] = qHTS assay to identify small molecule agonists of the vitamin D receptor (VDR) signaling pathway - cell viability counter screen (AID 743224); note: nearly all actives have a fitted effect of over 50% in size; note: potency is the fitted concentration of half-maximal effect
Procedure, shortened: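 VDR-bla cells were preincubated 4 h at 37C/5% CO2, then exposed to compounds for 16 h. After the 2 h room-temperature bla FRET read, CellTiter-Glo was added to the same wells and luminescence read after 30 min.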

[2] = qHTS assay to identify small molecule antagonists of the vitamin D receptor (VDR) signaling pathway - cell viability counter screen (AID 743225); note: nearly all actives have a fitted effect of over 50% in size
Procedure, shortened: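 Viability counter screen run in the same wells as the beta-lactamase reporter assay: HEK 293T VDR-UAS-bla cells, 16 h compound exposure at 37C with 3 nM (final) 1-alpha,25-dihydroxyvitamin D3. CellTiter-Glo luminescence, 30 min, room temperature.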

[3] = qHTS assay to identify small molecule agonists of the NFkB signaling pathway (AID 1159509; active = well fitted curve in the direction sought with a large enough effect in the signal ratio in the repeat runs, not every such curve was filed as active; the % refers to the signal ratio; note: series mostly up to about 61 µM)
Procedure, shortened: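 NFkB-bla ME-180 cells carry a beta-lactamase reporter under an NF-kB response element. They were plated overnight, then exposed to compounds for 5 h at 37 C. Read-out is LiveBLAzer FRET after 1.5 hr at room temperature (405 nm excitation; 460/530 nm emission).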

[4] = qHTS assay to identify small molecule agonists of the NFkB signaling pathway - cell viability counter screen (AID 1159515; calls by dose curve; note: series mostly up to about 61 µM; nearly all actives have a fitted effect of over 55% in size)
Procedure, shortened: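 NFkB-bla ME-180 cells, 2,000/well, were plated overnight at 37 C, 5% CO2, then exposed to compounds in DMSO for 5 hr. After the bla FRET read, CellTiter-Glo was added to the same wells; luminescence was read after 30 min at room temperature.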

[5] = qHTS assay to identify small molecule agonists of the endoplasmic reticulum stress response signaling pathway (AID 1159516; active = well fitted activation curve with a large enough effect in the signal ratio in the repeat runs, not every such curve was filed as active; the % refers to the signal ratio)
Procedure, shortened: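 CellSensor ESRE-bla HeLa cells, carrying a beta-lactamase reporter driven by the ER stress response element, were plated overnight and exposed to compounds for 5 hr at 37 C. Reporter activity was read as FRET substrate fluorescence after 2 hr at room temperature.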

[6] = qHTS assay to identify small molecule agonists of the endoplasmic reticulum stress response signaling pathway - cell viability counter screen (AID 1159517; calls by dose curve; note: series mostly up to about 61 µM; nearly all actives have a fitted effect of over 50% in size)
Procedure, shortened: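 HeLa cells carrying an ESRE-driven beta-lactamase reporter receive compound for 5 hr at 37 C. Cell viability is then gauged with CellTiter-Glo by luminescence, 30 min at room temperature.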

[7] = qHTS assay to identify small molecule antagonists of the retinoid-related orphan receptor gamma (ROR-gamma) signaling pathway - cell viability counter screen (AID 1159520); note: nearly all actives have a fitted effect of over 50% in size; note: potency is the fitted concentration of half-maximal effect
Procedure, shortened: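 Cytotoxicity was read from cellular ATP (CellTiter-Glo luminescence) after 16 hr at 37 C with 1 uM doxycycline induction. The inducer was added 2 hr after compound transfer to Tet-on ROR gamma CHO cells.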

[8] = biological target: Nuclear receptor ROR-gamma (Homo sapiens) (UniProt P51449); experiment: qHTS assay to identify small molecule antagonists of the retinoid-related orphan receptor gamma (ROR-gamma) signaling pathway (AID 1159521; note: nearly all actives have a fitted effect of over 50% in size; note: potency is the fitted concentration of half-maximal effect)
Procedure, shortened: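 Luminescence readout (ONE-Glo, 30 min RT) after 16 h doxycycline induction; loss of signal scored as antagonism. CHO cells with TET-inducible RORγ and RORE-LUC reporter; compounds added 2 h before 1 uM final doxycycline.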

[9] = qHTS assay to identify small molecule agonists of the AP-1 signaling pathway - cell viability counter screen (AID 1159525; calls by dose curve; note: nearly all actives have a fitted effect of over 55% in size; note: potency is the fitted concentration of half-maximal effect)
Procedure, shortened: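 Luminescent ATP readout (Cell Titer Glo, 30 min RT), normalised to DMSO and tetra n-octyl ammonium bromide controls. Cells were ME-180 AP-1-bla in 0.5% dialyzed FBS Opti-MEM, with a 5 h, 37 °C compound exposure.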

[10] = biological target: Retinoic acid receptor RXR-alpha (Homo sapiens) (UniProt P19793); experiment: qHTS assay to identify small molecule agonists of the RXR signaling pathway (AID 1159527; calls by dose curve; note: nearly all actives have a fitted effect of over 35% in size)
Procedure, shortened: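 Agonist mode; 9-cis retinoic acid positive control. HEK 293T UAS-bla reporter cells, 2% charcoal-stripped FBS, 16 hr compound exposure at 37 C/5% CO2. LiveBLAzer B/G FRET substrate 2 hr RT; ex 405, em 460/530 nm.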

[11] = qHTS assay to identify small molecule agonists of the RXR signaling pathway - cell viability counter screen (AID 1159529); note: nearly all actives have a fitted effect of over 50% in size; note: potency is the fitted concentration of half-maximal effect
Procedure, shortened: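 Luminescence from CellTiter-Glo (30 min, RT) measured viability in the same wells as the beta-lactamase reporter readout. Cells: GeneBLAzer RXR-alpha HEK 293T, 2% charcoal-stripped FBS. Compound exposure 16 hr, 37 C.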

[12] = qHTS assay to identify small molecule antagonists of the retinoid acid receptor (RAR) signaling pathway - cell viability counter screen (AID 1159551); note: nearly all actives have a fitted effect of over 35% in size; note: potency is the fitted concentration of half-maximal effect
Procedure, shortened: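 C3RL4 cells were seeded overnight at 37 C, then treated with compounds plus 1 uM (final) retinol for 6 h at 37 C. Viability was read as ATP by CellTiter-Glo luminescence after 30 min at room temperature.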

[13] = qHTS assay to identify small molecule antagonists of the retinoic acid receptor (RAR) signaling pathway (AID 1159552; note: nearly all actives have a fitted effect of over 50% in size; note: potency is the fitted concentration of half-maximal effect)
Procedure, shortened: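 Luminescence from a RARE luciferase reporter in C3RL4 cells served as read-out. Cells received compounds together with 1 uM final retinol and incubated 6 hr at 37 C before detection reagent was added for 30 min at room temperature.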

[14] = qHTS assay to identify small molecule agonists of the retinoic acid receptor (RAR) signaling pathway (AID 1159553); note: potency is the fitted concentration of half-maximal effect
Procedure, shortened: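 C3RL4 cells carrying a RARE luciferase reporter were plated overnight at 37 C, then exposed to compounds in DMSO for 6 hr at 37 C and 5% CO2. Luminescence was read 30 min after luciferase reagent addition at room temperature.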

[15] = qHTS assay to identify small molecule agonists of the AP-1 signaling pathway (AID 1159526; calls by dose curve)

Chain of Retinoic acid receptor RXR-alpha (Homo sapiens) (P19793 whole entry, looked up): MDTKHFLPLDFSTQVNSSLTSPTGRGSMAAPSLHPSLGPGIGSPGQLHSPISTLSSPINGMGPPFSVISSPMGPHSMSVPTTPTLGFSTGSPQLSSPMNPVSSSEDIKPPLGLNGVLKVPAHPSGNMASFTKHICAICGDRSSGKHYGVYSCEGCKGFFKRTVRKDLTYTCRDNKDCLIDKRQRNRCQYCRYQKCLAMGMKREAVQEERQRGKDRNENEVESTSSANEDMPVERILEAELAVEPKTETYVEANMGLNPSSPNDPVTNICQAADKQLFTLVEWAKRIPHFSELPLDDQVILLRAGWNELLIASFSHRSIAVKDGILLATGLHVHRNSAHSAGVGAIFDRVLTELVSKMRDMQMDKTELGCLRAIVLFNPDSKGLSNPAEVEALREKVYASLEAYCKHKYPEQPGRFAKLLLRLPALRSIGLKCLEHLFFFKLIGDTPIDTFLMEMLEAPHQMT

| Structure (SMILES) | Potency [1] | outcome [2] | outcome [3] | outcome [4] | outcome [5] | Potency [6] | Potency [7] | Potency [8] | Potency [9] | Potency [10] | Potency [11] | Potency [12] | Potency [13] | Potency [14] | outcome [15] |
| --- | --- | --- | --- | --- | --- | --- | --- | --- | --- | --- | --- | --- | --- | --- | --- |
| O=C1CN2CCOC2(c2ccccc2Cl)c2cc(Cl)ccc2N1 (stereo not given) | inactive | inactive | inactive | inactive | inactive | inactive | inactive | inactive | inactive | inactive | inactive | inactive | inactive | inactive |  |
| Nc1cc2c3c(c1)C(c1ccccc1)=N[C@@H](NC(=O)c1cccnc1)C(=O)N3CC2 | inactive | inactive | inactive | inactive | inactive | inactive | inactive | inactive | inactive |  | inactive | inactive |  |  | inactive |
| OC(Cn1cncn1)(c1ccc(F)cc1)c1ccccc1F (stereo not given) | inactive | inactive | inactive | inactive | inactive | inactive | inactive | inactive | inactive |  | inactive | inactive |  |  | inactive |
| O=C1OC(CCN2CCCCC2)OC1(c1ccccc1)c1ccccc1 (stereo not given) | inactive | inactive | inactive | inactive | inactive | inactive | inactive | inactive | inactive | inactive | inactive | inactive | 26.6 µM (active) |  |  |
| CNNC |  | inactive | inactive | inactive | inactive | inactive | inactive | inactive | inactive | inactive | inactive | inactive | inactive | inactive |  |
| CC1COC2(c3ccccc3Cl)c3cc(Cl)ccc3NC(=O)CN12 (stereo not given) | inactive |  | inactive | inactive | inactive | inactive | inactive | inactive | inactive | inactive | inactive | inactive | 29.8 µM (active) | inactive |  |
| CC(=O)Nc1cc([As](=O)(O)O)ccc1O | inactive | inactive | inactive | inactive | inactive | inactive | inactive | inactive | inactive |  | inactive |  | inactive | inactive | inactive |
| O=C(O)c1ccc2[nH]cc(CCCCN3CC=C(c4ccccc4)CC3)c2c1 | inactive | inactive | inactive | inactive | inactive | inactive | inactive | inactive | inactive |  | inactive | inactive |  |  | inactive |
| CCN(CC)CCOC(=O)C(C)(c1ccccc1)c1ccccc1 | inactive |  | inactive | inactive | inactive | inactive | inactive |  | inactive | inactive | inactive | inactive | inactive | inactive | inactive |
| N#CC(CCc1ccc(Cl)cc1)(Cn1cncn1)c1ccccc1 (stereo not given) |  |  | inactive | inactive | inactive | inactive | 54.5 µM (active) | 27.3 µM (active) | 54.9 µM (active) |  | 24.5 µM (active) |  | 61.1 µM (active) | inactive |  |
| C=CCC1=C(C)[C@@H](OC(=O)[C@@H]2[C@@H](C=C(C)C)C2(C)C)CC1=O | 38.9 µM (active) |  | inactive | inactive | inactive | inactive | 54.5 µM (active) | 27.3 µM (active) | 49 µM (active) |  | 21.9 µM (active) | 54.5 µM (active) | 27.3 µM (active) | inactive |  |
| CSc1ccc(C(=O)C(C)(C)N2CCOCC2)cc1 | inactive |  | inactive | inactive | inactive | inactive | inactive |  | inactive | inactive | inactive | inactive | inactive | inactive | inactive |
| CN(N=O)C(N)=O | inactive |  | inactive | inactive | inactive | inactive | inactive | inactive | inactive |  | inactive | inactive | inactive |  |  |
| [O]=[Cd] | inactive | inactive | inactive | inactive | inactive | inactive | inactive | inactive |  |  | inactive | inactive |  |  |  |
| c1cc2c(c(N3CCNCC3)c1)OCCO2 | inactive |  | inactive | inactive | inactive | inactive | inactive | inactive |  | inactive | inactive | inactive | inactive | inactive | inactive |
| CCOP(=S)(OCC)SCSP(=S)(OCC)OCC | inactive | inactive | inactive | inactive | inactive | inactive | inactive | inactive | inactive |  |  | inactive | inactive |  |  |
| c1coc(-c2nc3ccccc3[nH]2)c1 | inactive |  | inactive | inactive | inactive | inactive | inactive |  | inactive | inactive | inactive | inactive | inactive | 3.86 µM (active) | inactive |
| CCOP(=S)(Oc1cnc(C(C)(C)C)nc1)OC(C)C (stereo not given) |  |  | inactive | inactive | inactive | inactive | inactive | inactive | inactive | inactive |  | inactive | inactive | inactive |  |
| CCN(CC)c1nc(C)cc(OP(=S)(OC)OC)n1 | inactive | inactive | inactive | inactive | inactive | inactive | inactive | inactive | inactive |  | inactive | inactive | inactive | inactive |  |
| CC1=C(C(=O)Nc2ccccc2)S(=O)(=O)CCO1 |  |  | inactive | inactive | inactive | inactive | inactive | 27.3 µM (active) |  |  | inactive | inactive |  | inactive | inactive |
| BrCCCCCCBr | inactive | inactive | inactive | inactive | inactive | inactive | inactive | inactive | inactive |  | inactive | inactive | inactive | inactive |  |
